# Test results from publication PMC5540273 (PLoS ONE, 2017).
# How the values were obtained:
# Details in all cases: concentration: 1 μM, replicates: in singlicate; n = 1
# PKAC-beta = test system: T1, PKAC-beta
# T1 construct: gene PRKACB
# PKMYT1 = test system: PKMYT1
# PKN1 = test system: PKN1
# PKN2 = test system: PKN2
# PLK1 = test system: PLK1
# PLK2 = test system: PLK2
# PLK3 = test system: PLK3
# PLK4 = test system: PLK4
# PRKCD = test system: PRKCD
# PRKCE = test system: PRKCE
# 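Also: KINOMEscan kinase panel screen.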
Structure (SMILES),%Inh (PKAC-beta) [%],%Inh (PKMYT1) [%],%Inh (PKN1) [%],%Inh (PKN2) [%],%Inh (PLK1) [%],%Inh (PLK2) [%],%Inh (PLK3) [%],%Inh (PLK4) [%],%Inh (PRKCD) [%],%Inh (PRKCE) [%]
COc1cccc(CNC(=O)NC2CCN(c3ccnc(Nc4ccc(F)cc4)n3)C2)c1 (centres unmarked) [GSK1379723],0,2,4,0,0,0,0,0,0,9
Cn1cncc1-c1cc2c(Nc3ccc(OCc4ccccc4)cc3)ncnc2cn1 [GW281179],7,0,0,0,0,0,0,0,3,4
CS(=O)(=O)Cc1ccc(Nc2nccc(-c3c(-c4cccc(NC(=O)C5CCCCC5)c4)nn4ncccc34)n2)cc1 [GSK350559],0,3,10,0,15,3,13,6,0,0
FC(F)(F)c1ccccc1-c1cc(-c2c[nH]nc2-c2ccccn2)ccn1 [GW679396],17,5,0,12,1,0,0,1,6,11
COc1cc2ncnc(Nc3cccc(Br)c3)c2cc1OC.Cl [GI230329],0,0,0,0,2,0,0,0,3,11
CNc1cc(-c2ccc3c(N)n[nH]c3c2)nc(N)n1 [GSK2224810],0,4,10,0,0,0,0,5,0,15
O=c1cc(N2CCOCC2)nc2n(Cc3ccccc3F)ccn12 [GSK2297428],0,0,7,0,13,0,0,8,0,1
CS(=O)(=O)CCNCc1nc(-c2ccc3ncnc(Nc4ccc5c(cnn5Cc5ccccc5)c4)c3c2)cs1.Cl.Cl [GW569716],3,6,0,15,0,0,0,13,0,11
CC(C)c1ccc(O)cc1Nc1ccnc2ccc(C(F)(F)F)cc12 [GW482059],16,0,36,0,0,0,0,0,0,0
COc1ccc(Nc2nccc(N3CCC(NC(=O)C(C)c4ccc(Cl)cc4)CC3)n2)cc1 (centres unmarked) [GSK1379812],8,9,0,6,20,0,0,13,0,1
CC(=O)c1c(C)c2cnc(Nc3ccn(C)n3)nc2n(C2CCCC2)c1=O,0,0,0,0,0,8,0,15,0,0
COc1nccc(-c2c(-c3ccc(F)cc3)ncn2CCCN2CCOCC2)n1 [SB-282852],16,0,0,0,0,0,13,20,38,0
O=C(Nc1n[nH]c2nc(-c3ccco3)c(Br)cc12)C1CCN(Cc2ccccc2)C1.O=C(O)[C@H](O)[C@@H](O)C(=O)O (centres unmarked) [SB-742034],15,8,0,41,3,24,5,22,35,1
CCn1c(-c2ccccc2)nc2cnccc21 [SB-733416],3,30,0,0,0,0,0,0,8,22
Cl.Cl.Cl.N#Cc1ccc(CCNc2nccc(-c3cccc(CN4CCNCC4)c3)n2)cc1 [GSK2137462],5,18,0,2,5,5,0,6,18,76
Nc1cccc(-c2ccc3c(N)n[nH]c3c2)n1 [GSK2192730],0,0,37,0,0,0,0,8,0,0
CN1c2ccc(-c3ccc(C(N)=O)cc3)cc2-c2[nH]ncc2S1(=O)=O,0,0,0,0,4,3,13,0,3,12
COc1ccc(Nc2nccc(N3CCC(NC(=O)c4cc5ccccc5s4)C3)n2)cc1 (centres unmarked) [GSK1379738],0,3,23,0,11,0,0,3,0,17
O=C1NC(=O)C(c2ccc(Cl)cc2)=C1Nc1ccc(O)cc1 [SB-340867],18,0,0,12,0,0,0,0,0,1
O=C1NC(=O)C(c2ccc(Cl)cc2)=C1Nc1cccc(Cl)c1 [SB-317651],94.7,0,15,0,4,0,30,0,12,3
Cc1ccc(-c2nc(Nc3ccncc3)c3ccccc3n2)s1 [GSK189015],18,19,26,20,0,0,0,0,15,0
COc1ccc(CSc2nnc(-c3ccc4c(c3)CCO4)o2)cc1,0,19,0,0,0,0,0,0,14,0
Cn1cncc1C(=O)NC1CCN(c2ccnc(Nc3ccc(F)cc3)n2)C1 (centres unmarked) [GSK1379717],0,0,52,0,12,0,11,0,0,0

Structure (SMILES),%Inh (PKAC-beta) [%],%Inh (PKMYT1) [%],%Inh (PKN1) [%],%Inh (PKN2) [%],%Inh (PLK1) [%],%Inh (PLK2) [%],%Inh (PLK3) [%],%Inh (PLK4) [%],%Inh (PRKCD) [%],%Inh (PRKCE) [%]
COc1ccc(Nc2nccc(N3CCC(NC(=O)C(C)c4ccc(Cl)cc4)C3)n2)cc1 (centres unmarked) [GSK1379735],4,0,29,0,0,0,0,0,0,5
COc1ccc(CSc2nnc(-c3ccc4ncsc4c3)o2)cc1C(F)(F)F,1,22,0,0,0,4,0,2,13,0
CNCc1ccc2nc(NC(=O)c3ccc(C(C)(C)C)cc3)cn2c1,5,11,8,7,2,7,22,8,0,12
Cc1ccc(NC(=O)Nc2ccc(Cl)c(C(F)(F)F)c2)cc1-c1ccc(C(=O)Nc2ccncc2)cc1 [GSK1398470],0,0,10,25,0,0,0,0,0,0
Cc1ccc(NC(=O)c2ccc(Cl)cc2)cc1-c1ccc(C(=O)Nc2ccncc2)cc1 [GSK1398467],0,2,2,0,0,0,0,0,3,15
COc1cccc(C2=C(Nc3cc(Cl)c(O)c(Cl)c3)C(=O)NC2=O)c1 [SB-390767],0,4,0,0,0,0,0,0,0,28
COc1ccc(-c2coc3ccc(-c4nnc(C)o4)cc23)cc1,8,1,7,18,0,0,0,2,5,2
COc1ccc(Nc2nccc(-c3ccc(NC(=O)c4cc5cc(F)ccc5[nH]4)cc3)n2)cc1 [GSK1229496],0,0,13,0,0,0,0,0,0,6
CNC(=O)c1ccc(C)c(-n2c(C)cc(OCc3ccc(F)cc3F)c(Br)c2=O)c1,74,0,0,19,0,0,0,0,7,35
COC(=O)c1cccc(NC(=O)NC2CCN(c3ccnc(Nc4ccc(OC)cc4)n3)C2)c1 (centres unmarked) [GSK1379746],0,0,11,0,0,0,0,0,0,8
NS(=O)(=O)c1cccc(N/C=C2\C(=O)Nc3ccc(S(=O)(=O)Cc4c(Cl)cccc4Cl)cc32)c1 [GSK398099],0,5,38,0,1,0,0,18,0,11
COC(=O)C(NC(=O)NC1CCN(c2ccnc(Nc3ccc(F)cc3)n2)C1)c1ccccc1 (centres unmarked) [GSK1379712],0,0,18,0,13,3,4,1,0,18
CC[C@@H]1CO[C@H](C(=O)Nc2ccccc2)CN1c1cc(-c2ccc3c(N)n[nH]c3c2)nc(NC)n1 [GSK2376236],73,0,85,0,0,0,0,0,0,3
Cc1ccc(NC(=O)Nc2ccc(Cl)cc2)cc1-c1ccc(C(=O)Nc2ccncc2)cc1 [GSK1398472],0,5,0,0,0,0,0,0,0,21
CC(=O)c1c(C)c2cnc(Nc3ccc(N4CCNCC4)cn3)nc2n(C2CCCC2)c1=O,6,23,0,15,0,0,0,6,18,55
CNc1nc(-c2ccc3c(N)n[nH]c3c2)cc(N2C[C@@H](C(=O)Nc3ccccc3)CC[C@H]2C)n1 [GSK2298859],66,0,0,0,0,0,0,0,16,0
CSc1ccc(-c2nc3n(c2-c2ccncc2)CCC3)cc1 [SKF-105561],18,5,0,12,1,29,6,2,9,23
Cc1ccccc1Cn1ccn2c(=O)cc(N3CCOCC3)nc12 [GSK2269905],1,0,0,0,0,0,0,0,0,7
COC(=O)C(Cc1ccccc1)NC(=O)NC1CCN(c2ccnc(Nc3ccc(F)cc3)n2)C1 (centres unmarked) [GSK1379714],0,0,41,0,6,0,0,12,1,20
COc1cccc(NC(=O)Nc2ccc(C)c(-c3ccc(C(=O)Nc4ccncc4)cc3)c2)c1 [GSK1398474],0,0,0,14,0,0,0,6,15,0
COc1ccc(CSc2nnc(-c3ccc4nccn4c3)o2)cc1C(F)(F)F,26,28,3,33,0,42,16,11,20,21
CCCCc1nn2ncccc2c1-c1ccnc(NC2CC2)n1 [GW684374],0,0,18,0,0,0,0,0,0,1
Cc1ccccc1-c1cc(-c2c[nH]nc2-c2ccccn2)ccn1 [GW680061],0,0,0,0,0,0,0,0,0,10

Structure (SMILES),%Inh (PKAC-beta) [%],%Inh (PKMYT1) [%],%Inh (PKN1) [%],%Inh (PKN2) [%],%Inh (PLK1) [%],%Inh (PLK2) [%],%Inh (PLK3) [%],%Inh (PLK4) [%],%Inh (PRKCD) [%],%Inh (PRKCE) [%]
COc1ccc2cc(-c3nc(-c4ccccc4C(C)C)[nH]c3-c3ccncc3)ccc2c1 [SB-660566],3,7,24,0,0,0,0,4,0,0
Nc1ncnc2occ(-c3ccc4c(c3)CCN4C(=O)Cc3cc(F)ccc3F)c12 [GSK2645446],8,0,7,0,0,0,0,5,0,0
Cc1cnc(N)c(/C=C/c2cncc(C(=O)NCCc3ccc(Cl)cc3Cl)c2)c1.Cl [GSK190937],–,0,7,0,0,0,0,0,8,21
Cc1c(Cn2c(C)c(C)n3c(=O)cc(N4CCOCC4)nc23)cccc1C(F)(F)F [GSK2328680],0,17,0,0,0,100,0,0,0,0
Cc1ccc(NC(=O)Nc2ccccc2)cc1-c1ccc(C(=O)Nc2ccncc2)cc1 [GSK1398471],0,28,0,2,2,0,0,1,0,0
Cc1ccc(NC(=O)Nc2ccccc2F)cc1-c1ccc(C(=O)Nc2ccncc2)cc1 [GSK1398477],32,18,26,12,5,0,0,0,19,4
O=C(Nc1n[nH]c2cc(-c3ccsc3)ccc12)C1CC1 [SB-732932],18,9,56,4,2,24,0,0,0,0
Fc1ccc(-c2nc3n(c2-c2ccncc2)CCS3)cc1 [GI98581],23,10,0,0,0,0,0,0,1,0
CCc1ccc(-c2ccc3c(c2)-c2n[nH]cc2S(=O)(=O)N3C)cc1,12,2,0,0,6,0,7,0,0,14
O=C(Nc1n[nH]c2nc(-c3cccs3)c(Br)cc12)C1CC1 [SB-735297],2,0,0,0,9,19,7,8,7,19
c1ccc(-c2ccnc3[nH]ccc23)cc1 [SB-693578],8,6,0,0,0,0,0,5,0,7
CCn1c(-c2c(N)noc2C)nc2cnccc21 [SB-737856],0,0,29,0,0,0,0,0,0,0
Cn1cnc2c(N)ncnc21 [SKF-97623],0,0,0,0,0,0,0,0,0,9
O=C(Nc1n[nH]c2nc(-c3cccs3)c(Br)cc12)C1CCCC1 [SB-743341],0,0,0,5,0,21,26,25,29,0
Cc1c(Cn2c3ccccc3n3c(=O)cc(N4CCOCC4)nc23)cccc1C(F)(F)F [GSK2306394],0,0,100,0,0,0,0,0,0,0
Fc1ccc(-c2nn3cccc(F)c3c2-c2ccncc2)cc1 [GW475620],47,11,9,11,9,69,0,3,19,6
CC(C)c1cc(-c2ccc3c(N)n[nH]c3c2)nc(N)n1 [GSK2250882],0,14,0,0,0,0,0,0,0,5
COC(=O)c1cccc(NC(=O)NC2CCN(c3ccnc(Nc4ccc(F)cc4)n3)C2)c1 (centres unmarked) [GSK1379725],0,0,0,0,0,0,0,0,0,4
O=c1cc(N2CCOCC2)nc2n(Cc3cccc(Cl)c3Cl)c3ccccc3n12 [GSK2299009],11,32,21,0,0,0,0,7,32,3
CS(=O)(=O)CCNCc1nc(-c2ccc3ncnc(Nc4ccc(OCc5ccccc5)c(Cl)c4)c3c2)cs1.Cl [GW582764],2,0,0,0,0,0,0,0,0,6
Nc1nccc(-c2c(-c3ccc(F)cc3)ncn2C2CCN(Cc3ccccc3)CC2)n1 [SB-219980],0,26,0,0,12,28,10,8,0,1
CC(=O)c1cccc(NC(=O)NC2CCN(c3ccnc(Nc4ccc(F)cc4)n3)C2)c1 (centres unmarked) [GSK1379710],0,3,31,0,7,0,9,0,0,15
Cc1cccc2c(-c3ccncn3)c(-c3ccc(F)cc3)nn12 [GW515532],15,5,23,0,0,0,0,0,5,0
